This passage reports growth results from PubChem BioAssay (NCI).

Compounds without any hit were thinned out: in the full panel of roughly 83,000, 20% have a hit.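 A percent growth of 40 corresponds to 60% growth inhibition; 0 means no net growth; -100 means all cells died. Active threshold: below 10.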 Active and inactive are the calls of the source.

The subject of the first assay is SK-OV-3 ovarian. Nature of the assay: NCI-60 one-dose screen, 48 h (100 = growth as untreated, 0 = no growth, -100 = all killed). Conditions: 10 µM unless noted.
For `O=C(/C=C/c1cccc(Nc2ccnc3cc(Cl)ccc23)c1)c1ccc(Cl)cc1`, the growth was 76.7% (inactive).
Still for that read-out and setting: the figure for `Nc1c(C(=O)Nc2cccc(Cl)c2)sc2nc3c(cc12)C(O)CCC3` (centres undefined) is 35.4% (inactive); for `Nc1nc(Nc2ccccc2SSc2ccccc2Nc2nc(N)nc(C(Cl)(Cl)Cl)n2)nc(C(Cl)(Cl)Cl)n1` it is 121% (inactive); for `Cc1ccc(/C=C(/C#N)n2nnc3ncccc32)cc1` it is 14.2% (inactive).
In the case of `O=C1C=CC(=O)N1c1ccccn1`, the growth is 115% (inactive).
For the molecule `c1ccc(COc2ccc(Nc3ncnc4c3cnn4-c3ccccc3)cc2)cc1`, the growth is 108% (inactive).
With `CN1C(=O)C(C2=NN(C=O)C(c3ccc(F)cc3)C2)C(=O)N(C)C1=O` (centres undefined), the growth is 94.6% (inactive).
`COc1ccc(C(=O)/C=C/c2cccc(Nc3ccnc4cc(Cl)ccc34)c2)cc1`: the growth was 64% (inactive).
The same measure, in the same setting: the figure for `Cc1n(Cc2ccc3ccccc3c2)cc[n+]1Cc1ccc2ccccc2c1` is 21% (inactive); for `O=C(/C=C/c1ccc(C(F)(F)F)cc1)c1ccc(Nc2nc(NCCO)nc(NCCO)n2)cc1` it is 70.7% (inactive); for `O[N+]1=CC=CCC1=S.On1ccccc1=S.[Zn]` it is -96.6% (active).
With `Cn1c(=O)c2[nH]c(=S)n(Cc3ccccc3)c2n(C)c1=O`, the growth is 107% (inactive).
In the case of `COc1cc(/C=C/C(=O)c2c(C)n([O-])c3ccc(Cl)cc3[n+]2=O)cc(OC)c1OC`, the growth was 104% (inactive).
For `COc1ccc(Oc2ccccc2NC(=O)CNC(=O)c2cccc3ccccc23)cc1`, the growth was 20.4% [5 µM] (inactive).
Still for that read-out and setting: the figure for `CN[C@@H]1C(OC2[C@H](O[C@H]3[C@H](O)[C@@H](O)[C@H](N=C(N)N)[C@@H](O)[C@@H]3N=C(N)N)OC(C)[C@]2(O)CO)OC(CO)C(O)C1O` (some centres undefined) is 112% (inactive); for `CNc1nc(NC2CCCC2)nc(Sc2ccc(OC)cc2)n1` it is 74.9% [100 µM] (inactive).
With `COc1ccc(OC)c(CCn2cncc2-c2c[nH]c3cc(Br)ccc23)c1`, the growth was 38.8% (inactive).
Turning to `COc1cnc2c(c1)C(=O)c1c-2n(CCCN2CCCC2)c(=O)c2cc(F)ccc12`, the growth is -24.6% (active).
Still for that read-out and setting: the figure for `COc1cc(C2=NN(C=O)C(c3cccc(Nc4ccnc5cc(Cl)ccc45)c3)C2)cc(OC)c1OC` (centres undefined) is 80.5% (inactive).
Still for that read-out and setting: for `N#Cc1c(-c2ccccc2)cc(-c2ccccc2)n(CCCCC(=O)O)c1=O` the value was 136% (inactive); for `CCOC(=O)/C=C1/SC(=Nc2ccc(C#N)cc2)N(Cc2ccco2)C1=O`, 91.7% (inactive); for `O=C(NCCNC(=O)Oc1cccc2ccccc12)Oc1cccc2ccccc12`, 94.5% (inactive).
Still for that read-out and setting: for `Oc1ccc(/C=N/Nc2nc3ccccc3s2)c(O)c1` the value was 8.68% (active).
On to `C=C1CC[C@@H]2[C@](C)(COC(C)=O)[C@H](OC(C)=O)CC[C@@]2(C)[C@@H]1CC(NCc1ccccc1)C1=CCOC1=O` (some centres undefined), for which the growth was 79.2% (inactive).
In the case of `Nc1nc(SCc2cccnc2)c2ncn(C3OC(CO)C(O)C3O)c2n1` (centres undefined), the growth was 107% (inactive).
As to `COc1ccc(C2=NN(C=O)C(c3cccc(Nc4ccnc5cc(Cl)ccc45)c3)C2)cc1` (centres undefined), the growth is 20.6% (inactive).
`O=CN1N=C(c2ccc(Nc3ccnc4cc(Cl)ccc34)cc2)CC1c1ccc(Cl)cc1` (centres undefined): the growth was 4.28% (active).
The same measure, in the same setting: the figure for `Cc1sc2nc(N3CCCCC3)[nH]c(=O)c2c1C` is 92.3% (inactive); for `Cc1ccc(N/N=C(/C(=O)c2ccc(Cl)cc2)c2nc(C)cc(=O)[nH]2)cc1` it is 116% (inactive).

Another assay deals with IGROV1 ovarian. The assay is described as above. The conditions noted are these: 10 µM unless noted.
Consider `CCCc1n(Cc2ccc3ccccc3c2)cc[n+]1Cc1ccc2ccccc2c1`, for which the growth is -54.2% (active).
On to `CC(=O)OCC(=O)[C@@]1(O)CC[C@H]2[C@@H]3CCC4=CC(=O)CC[C@]4(C)[C@@]3(F)[C@@H](O)C[C@@]21C`, for which the growth was 116% (inactive).
For the molecule `COC(=O)[C@H](Cc1cnc[nH]1)NC(=O)[C@@H](NC(=O)Nc1cc(C(F)(F)F)cc(C(F)(F)F)c1)C(C)C`, the growth is -80.5% [100 µM] (active).
Regarding `COc1ccccc1-n1c(-c2ccc(O)cc2C)cn2c3c(=O)[nH]c(=O)n(C)c3nc12`, the growth is 21.9% (inactive).
On the same count and under the same terms, for `Nc1nc(Nc2ccccc2SSc2ccccc2Nc2nc(N)nc(-c3cccc(Cl)c3)n2)nc(-c2cccc(Cl)c2)n1` the value was 69.7% (inactive); for `COc1ccc2c(c1)C(=Nc1cc(OC)c(OC)c(OC)c1)C(=O)N2`, 94.1% (inactive); for `CC1C(=O)NC2=Nc3ccccc3C(=O)NN21` (centres undefined), 79.6% (inactive).
Turning to `CC1c2ccccc2-c2ccccc2N1C` (centres undefined), the growth was 98.3% (inactive).
Still for that read-out and setting: for `CCC(C)C1NC(=O)C(CCNCS(=O)(=O)O)NC(=O)C(NC(=O)C(CCNCS(=O)(=O)O)NC(=O)C(NC(=O)C(CCNCS(=O)(=O)O)NC(=O)CCCCC(C)C)C(C)O)CCNC(=O)C(C(C)O)NC(=O)C(CCNCS(=O)(=O)O)NC(=O)C(CCNCS(=O)(=O)O)NC(=O)C(C(C)CC)NC1=O` (centres undefined) the value was 56.8% (inactive).
Still for that read-out and setting: the figure for `O=C(N/N=C/c1ccc(Cl)cc1Cl)c1ccccc1Nc1cccc(C(F)(F)F)c1` is 43.8% (inactive); for `COc1cnc2c(c1)C(=O)c1c-2n(CCCN2CCNCC2)c(=O)c2cc(F)ccc12` it is 23% (inactive).
The same measure, in the same setting: the figure for `O=C(/C=C/c1cccc(Nc2ccnc3cc(Cl)ccc23)c1)c1ccc(Cl)cc1` is 40.7% (inactive); for `Nc1c(C(=O)Nc2cccc(Cl)c2)sc2nc3c(cc12)C(O)CCC3` (centres undefined) it is 31.1% (inactive).
On to `Nc1nc(Nc2ccccc2SSc2ccccc2Nc2nc(N)nc(C(Cl)(Cl)Cl)n2)nc(C(Cl)(Cl)Cl)n1`, for which the growth was 37% (inactive).
Take `Cc1ccc(/C=C(/C#N)n2nnc3ncccc32)cc1`: the growth is 19.3% (inactive).
For `O=C1C=CC(=O)N1c1ccccn1`, the growth is 113% (inactive).
Regarding `c1ccc(COc2ccc(Nc3ncnc4c3cnn4-c3ccccc3)cc2)cc1`, the growth was 100% (inactive).
Consider `CN1C(=O)C(C2=NN(C=O)C(c3ccc(F)cc3)C2)C(=O)N(C)C1=O` (centres undefined), for which the growth is 104% (inactive).
For the molecule `COc1ccc(C(=O)/C=C/c2cccc(Nc3ccnc4cc(Cl)ccc34)c2)cc1`, the growth was 30.2% (inactive).
`Cc1n(Cc2ccc3ccccc3c2)cc[n+]1Cc1ccc2ccccc2c1`: the growth was -38.1% (active).
Consider `O=C(/C=C/c1ccc(C(F)(F)F)cc1)c1ccc(Nc2nc(NCCO)nc(NCCO)n2)cc1`, for which the growth is 72.5% (inactive).
The same measure, in the same setting: for `O[N+]1=CC=CCC1=S.On1ccccc1=S.[Zn]` the value was -81.2% (active); for `Cn1c(=O)c2[nH]c(=S)n(Cc3ccccc3)c2n(C)c1=O`, 108% (inactive).
Consider `COc1cc(/C=C/C(=O)c2c(C)n([O-])c3ccc(Cl)cc3[n+]2=O)cc(OC)c1OC`, for which the growth was -62.2% (active).
For the molecule `COc1ccc(Oc2ccccc2NC(=O)CNC(=O)c2cccc3ccccc23)cc1`, the growth was 33% [5 µM] (inactive).
Turning to `CN[C@@H]1C(OC2[C@H](O[C@H]3[C@H](O)[C@@H](O)[C@H](N=C(N)N)[C@@H](O)[C@@H]3N=C(N)N)OC(C)[C@]2(O)CO)OC(CO)C(O)C1O` (some centres undefined), the growth is 105% (inactive).
The same measure, in the same setting: the figure for `CNc1nc(NC2CCCC2)nc(Sc2ccc(OC)cc2)n1` is 45.9% [100 µM] (inactive); for `COc1ccc(OC)c(CCn2cncc2-c2c[nH]c3cc(Br)ccc23)c1` it is 47.9% (inactive).
Regarding `COc1cnc2c(c1)C(=O)c1c-2n(CCCN2CCCC2)c(=O)c2cc(F)ccc12`, the growth was 4.37% (active).
Still for that read-out and setting: for `COc1cc(C2=NN(C=O)C(c3cccc(Nc4ccnc5cc(Cl)ccc45)c3)C2)cc(OC)c1OC` (centres undefined) the value was 102% (inactive); for `N#Cc1c(-c2ccccc2)cc(-c2ccccc2)n(CCCCC(=O)O)c1=O`, 102% (inactive).
`CCOC(=O)/C=C1/SC(=Nc2ccc(C#N)cc2)N(Cc2ccco2)C1=O`: the growth is 26.3% (inactive).
For `O=C(NCCNC(=O)Oc1cccc2ccccc12)Oc1cccc2ccccc12`, the growth was 65.2% (inactive).
As to `Oc1ccc(/C=N/Nc2nc3ccccc3s2)c(O)c1`, the growth is 22.3% (inactive).
Still for that read-out and setting: the figure for `C=C1CC[C@@H]2[C@](C)(COC(C)=O)[C@H](OC(C)=O)CC[C@@]2(C)[C@@H]1CC(NCc1ccccc1)C1=CCOC1=O` (some centres undefined) is 62.9% (inactive); for `Nc1nc(SCc2cccnc2)c2ncn(C3OC(CO)C(O)C3O)c2n1` (centres undefined) it is 98.6% (inactive); for `COc1ccc(C2=NN(C=O)C(c3cccc(Nc4ccnc5cc(Cl)ccc45)c3)C2)cc1` (centres undefined) it is 44.1% (inactive).
Consider `O=CN1N=C(c2ccc(Nc3ccnc4cc(Cl)ccc34)cc2)CC1c1ccc(Cl)cc1` (centres undefined), for which the growth was 27.3% (inactive).
As to `Cc1sc2nc(N3CCCCC3)[nH]c(=O)c2c1C`, the growth is 107% (inactive).
With `Cc1ccc(N/N=C(/C(=O)c2ccc(Cl)cc2)c2nc(C)cc(=O)[nH]2)cc1`, the growth is 7.59% (active).
